Results taken from PubChem BioAssay.

test system: Lefty1; assay: Lefty1 protein binding to printed compounds – biochemical, small-molecule microarray, 635/667 nm fluorescence, primary screen (AID 1139); conditions: fluorescence 635/667, higher = more signal

In order of falling composite z-score:
1. C=C(COC)/C(=C/C[C@@H](OC(=O)c1ccncc1)c1ccc(CO)o1)c1cc(C(=O)OC)ccc1OC  1.64
2. COc1ccc(C(=O)Nc2ccc(CN3C(=O)[C@]4(O[C@H](CCO)[C@@H]([Si](C)(C)c5ccc(OC)cc5)[C@@H]4C)c4ccccc43)cc2)cc1  1.36
3. NC(=O)NCC#Cc1ccc2c(c1)[C@]1(C(=O)N2)[C@H](C(=O)Nc2nc3ccccc3s2)[C@H]2C(=O)O[C@H](c3ccccc3)[C@H](c3ccccc3)N2[C@@H]1c1ccccc1OCCO  1.34
4. COCCOC(=O)N1C(=O)[C@@]2(c3cc(C#CCC(C(=O)OC)C(=O)OC)ccc31)[C@H](c1ccccc1OCCO)N1[C@H](c3ccccc3)[C@H](c3ccccc3)OC(=O)[C@H]1[C@@H]2C(=O)N1CCN(c2ncccn2)CC1  1.17
5. CCCC[C@H]1OB(O)C[C@H]2C1=C(COC)Cn1c(=O)n(-c3ccccc3)c(=O)n12  0.63
6. O=C(NCCO)C1=C[C@H](Oc2ccccc2I)[C@@H](O)[C@H](N(Cc2ccco2)C(=O)Cc2ccccc2)C1  0.624
7. CCOC(=O)C[C@H]1[C@H](OC(=O)c2ccc(C(=O)c3ccccc3)cc2)[C@@H](NC(=O)c2ccccc2)c2cc(OCCCO)ccc2N1C(=O)Cc1ccc(OC)cc1  0.545
8. COCCCNC(=O)[C@@]1(C)c2ccccc2C(=O)N(C(C)C)[C@H]1c1ccc(CO)cc1  0.499
9. NC(=O)NCC#Cc1ccc2c(c1)[C@]1(C(=O)N2)[C@H](c2ccccc2OCCO)N2[C@H](c3ccccc3)[C@H](c3ccccc3)OC(=O)[C@H]2[C@@H]1C(=O)Nc1nc2ccccc2s1  0.373
10. COc1ccc(/C=C/C=O)cc1  0.321
11. CC1(C)C2C=C(C(O)C3C=CC4C(=O)NC(=O)C4N3Nc3ccc(Cl)cc3Cl)C[C@@H]1C2 (some centres not stated)  0.317
12. COc1cc2c(cc1OC)CN(C(=O)[C@@H]1[C@H]3C(=O)O[C@H](c4ccccc4)[C@H](c4ccccc4)N3[C@H](c3ccc(O)cc3)[C@@]13C(=O)Nc1ccccc13)CC2  0.259
13. C=CCC(OC(C)=O)[C@@H]1[C@@H](N(Cc2ccc(-c3ccccc3)cc2)C(=O)c2ccc(-c3ccccc3)cc2)c2cc(OCCCO)ccc2N1C(=O)Cc1ccc2ccccc2c1 (some centres not stated)  0.211
14. C=CCC(OC(C)=O)[C@@H]1[C@@H](N(Cc2ccc(-c3ccccc3)cc2)C(=O)Cc2ccc(OC)cc2)c2cc(OCCCO)ccc2N1C(=O)Cc1ccc2ccccc2c1 (some centres not stated)  0.168
15. C#C[C@H](O[Si](C#Cc1ccc(Oc2ccccc2)cc1)(C(C)C)C(C)C)c1ccccc1  0.104
16. [N-]=[N+]=Nc1ccccc1[C@@H]1OC(c2ccc(OCCCO)cc2)=N[C@]1(Cc1ccccc1)C(=O)N1CCOCC1  0.0367
17. C=CC[C@]1(C(=O)NCCCOC)N=C(c2ccc(OCCCO)cc2)O[C@H]1c1ccccc1CN=[N+]=[N-]  -0.0763
18. CC(C)CNC(=O)[C@@]1(Cc2ccccc2I)c2ccccc2C(=O)N(C2CCCCC2)[C@H]1c1ccc(CO)cc1  -0.104
19. CO[C@H]1O[C@H](CO)[C@@H](OC(=O)Nc2cccc(F)c2)[C@H](OC(=O)Nc2ccccc2)[C@@H]1OC(=O)Nc1ccccc1  -0.105
20. C=CCC(OC(C)=O)[C@@H]1[C@@H](N(Cc2ccc(-c3ccccc3)cc2)C(=O)c2cccc3ccccc23)c2cc(OCCCO)ccc2N1C(=O)c1ccc(-c2ccccc2)cc1 (some centres not stated)  -0.111
21. CC1CC/C=C\[C@H]2OC34C=CCN(Cc5ccccc5)C(=O)[C@H]3N(CCCO)C(=O)[C@@H]4C2C(=O)O1 (some centres not stated)  -0.215
22. COC(=O)[C@@]1(Cc2ccc(OC)cc2)[C@@H]2C(=CC(=O)[C@H]2CC(=O)C(=O)N2CCCC2)CN1C(=O)c1ccccc1  -0.319
23. [N-]=[N+]=Nc1ccccc1[C@@H]1OC(c2ccc(OCCCO)cc2)=N[C@]1(CCS(=O)(=O)c1ccccc1)C(N)=O  -0.411
24. Cc1ccc(S[C@]2(C(=O)NCCCN(C)C)CC(=O)N(Cc3cc(C(F)(F)F)cc(C(F)(F)F)c3)[C@@H]2c2ccc(CO)cc2)cc1  -0.493
25. COC(=O)[C@@]1(Cc2ccc(F)cc2)[C@H]2c3cc(C(=O)N4CCCC4)n(CCCNc4ncc(C(F)(F)F)cc4Cl)c3C[C@H]2CN1C(=O)c1ccccc1  -0.695
26. Cc1ccc(S[C@]2(C(=O)NCCCN(C)C)CC(=O)N(Cc3ccccc3C(F)(F)F)[C@@H]2c2ccc(CO)cc2)cc1  -0.853
27. Cc1ccc(N2C(=O)c3ccccc3[C@@H](C(=O)NC3CC3)[C@@H]2c2ccc(CO)cc2)nc1  -1.79
